DT40 TDP1 CPT = qHTS for Inhibitors of human tyrosyl-DNA phosphodiesterase 1 (TDP1): qHTS in cells in presence of CPT | chicken DT40 Tdp1-/-;hTDP1 cells + 20 nM CPT, ATP luminescence, 48 h | Potency, µM (highest dose often 46.2 µM), inactives show at the top dose activity change, negative = growth inhibition, actives largely listed as inhibitors | actives 12% (n = 420,000); further: potency means the concentration at half of the fitted maximal effect; nearly all actives have a fitted effect of over 55% in size
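Chicken DT40 Tdp1-/- cells stably complemented with human TDP1 were seeded at 400 cells/well in medium containing 20 nM camptothecin, exposed to pin-transferred compounds, and grown at 37 °C for at least 48 hr. Viability was read as ATP luminescence.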
ELG1 repair inh = qHTS screen for small molecules that inhibit ELG1-dependent DNA repair in human embryonic kidney (HEK293T) cells expressing luciferase-tagged ELG1; HEK293T ELG1-luciferase reporter, luminescence, 16 h; DNA damage induced by 5-fluorouridine; Potency, µM (series often up to 46.1 µM), for inactives: at the top dose activity change, negative = inhibition, hits mostly inhibitors; actives 2.3% (n = 330,000); further: potency means the concentration at half of the fitted maximal effect; nearly all actives have a fitted effect of over 55% in size
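Luminescence from the luciferase reporter, measured 30 min after ONE-Glo reagent at room temperature, was the read-out. Beforehand, 2,000 cells per well were exposed for 16 hr at 37 °C to 5-fluorouridine together with compound or vehicle.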
Giardia killer = Small Molecules that selectively kill Giardia lamblia: qHTS | activity change, % at 7.66 µM, hits read low | actives 0.15% (n = 340,000) | Giardia lamblia trophozoite viability; in the data active means activity change below about -80%; inconclusive means between about -30% and that limit;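 further: parasites exposed to compound for two days anaerobically before the ATP read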
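Viability, read as ATP luminescence: trophozoites at 100 cells/well, compound added, 48 hrs anaerobic at 37 deg C, then 15-30 min room-temperature development before reading.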
TDP1 cell noCPT = qHTS for Inhibitors of human tyrosyl-DNA phosphodiesterase 1 (TDP1): qHTS in cells in absence of CPT; AID 686978, 2013; Potency, µM (top dose mostly 46.2 µM), for inactives: at the top dose activity change, negative = growth inhibition, usual class: inhibitors; DT40 Tdp1-/- hTDP1 cells, no CPT, ATP luminescence, 48 h; actives 15% (n = 420,000); further: potency means the concentration at half of the fitted maximal effect; nearly all actives have a fitted effect of over 55% in size
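Camptothecin absent (DMSO only). Human TDP1-complemented DT40 knockout cells, 400 cells/well, 37 °C for minimum 48 hr; ATP measured via CellTiter-Glo, 30 min dark incubation, luminescence.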
IL1B secr inh = qHTS for Inhibitors of Inflammasome Signaling: IL-1-beta AlphaLISA Primary Screen; actives 4.7% (n = 360,000); AID 743279, 2014; activity change, % at 57.5 µM; THP-1 LPS/ATP IL-1B secretion, AlphaLISA, 16 h; hits give low values; in the data active means activity change below about -50%; inconclusive means mostly about -30% to -49%
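Secreted IL-1B measured by AlphaLISA bead assay after 16 h compound exposure of THP-1 cells; compounds (final up to 57.5 uM) added 1 h before LPS (250 ng/mL) and ATP (1.25 mM) stimulation; lower signal means less secretion.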
TDP1 block = qHTS Assay for Inhibitors of Tyrosyl-DNA Phosphodiesterase (TDP1); AID 485290, 2010; recombinant TDP1, AlphaScreen DNA substrate cleavage; actives 0.28% (n = 350,000); Tyrosyl-DNA phosphodiesterase 1 (Homo sapiens), Q9NUW8; Potency, µM (titrated, usually from 130 µM), for the others: top-dose activity change, negative = inhibition, actives largely listed as inhibitors; further: potency means the concentration at half of the fitted maximal effect; nearly all actives have a fitted effect of over 40% in size
Target sequence (Q9NUW8 whole entry, looked up): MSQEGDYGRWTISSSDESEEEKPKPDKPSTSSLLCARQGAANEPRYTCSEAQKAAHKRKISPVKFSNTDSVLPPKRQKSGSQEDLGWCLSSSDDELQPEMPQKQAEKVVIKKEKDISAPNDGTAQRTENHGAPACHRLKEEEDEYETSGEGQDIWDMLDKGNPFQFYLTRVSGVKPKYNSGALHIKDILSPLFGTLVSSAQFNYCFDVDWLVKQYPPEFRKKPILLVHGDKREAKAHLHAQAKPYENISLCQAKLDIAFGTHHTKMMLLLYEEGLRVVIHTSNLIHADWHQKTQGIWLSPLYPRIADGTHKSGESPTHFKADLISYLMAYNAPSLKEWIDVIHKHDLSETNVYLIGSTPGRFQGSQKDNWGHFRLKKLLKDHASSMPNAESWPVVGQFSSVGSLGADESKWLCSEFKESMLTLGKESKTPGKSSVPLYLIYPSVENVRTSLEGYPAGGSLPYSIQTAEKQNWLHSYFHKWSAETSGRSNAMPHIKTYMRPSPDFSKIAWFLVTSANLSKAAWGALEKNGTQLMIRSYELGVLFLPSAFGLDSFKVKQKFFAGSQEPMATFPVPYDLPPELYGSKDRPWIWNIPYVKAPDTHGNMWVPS
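Enzyme-compound mixtures sat 15 min at room temperature, followed by a 5 min reaction with 15 nM final substrate and 10 min with AlphaScreen beads. Recombinant human Tdp1 was used at 1 nM final.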
Numbers without * were called inactive; ? = inconclusive; . = no result given; ! = not confirmed by another sample; [ ] = another dose, or the depositor's remark. Hits are enriched below; roughly 19% of the tested compounds scored in any of these assays. Unless noted, the call rests on the fitted dose curve; in most records, active means well fitted curve in the direction sought with a large enough effect; inconclusive means small, poorly fitted or top-dose-only effect, or another doubt; inactive means no such curve, though single readings can be large; an effect the other way counts as inactive or inconclusive. On the % scale 0 is the no-effect control and ±100 the full control effect.

SMILES	DT40 TDP1 CPT	ELG1 repair inh	Giardia killer	TDP1 cell noCPT	IL1B secr inh	TDP1 block
COc1ccc(CCNC(=O)CS(=O)Cc2nc(-c3ccc(C)cc3)oc2C)c(OC)c1 (centres undefined)	?	.	.	?	.	5%
COc1ccc(-c2csc3ncnc(Nc4cc(OC)cc(OC)c4)c23)cc1	?	.	.	16µM*	.	4%
Clc1ccccc1-c1nc(N2CCNCC2)c2ccccc2n1	1%	.	.	-17%	.	.
C=C(CN(C)C)C(=O)c1ccc(C)cc1C	0.52µM*	.	-3	0.58µM*	-107*	.
Cc1cnc(NC(=O)CSc2nnc(Cc3ccccc3)n2C)s1	0%	-17%	4	-5%	19	3%
O=C(NC1CCCCC1)OCCN1CCN(Cc2ccccc2)CCC1=O	.	-3%	.	.	.	3%
CCOCCCNC(=O)c1cc2c(-c3ccc(OC)c(OC)c3)nn(C)c2s1	7.3µM*	.	.	18µM*	.	0%
CCCc1c(C)nc2ccc(OC)cc2c1SCCC(=O)O	?	-4%	-14	8.2µM*	31	6%
CCOC(=O)c1cc(-c2ccccc2)sc1NC(=O)CSc1nnc(N)s1	0%	?	5	-10%	22	8%
CC(C)Cn1c(N)c(C(=O)COC(=O)c2ccccc2F)c(=O)n(C)c1=O	?	?	11	?	15	2%
Cc1cc(C(=O)CSc2nnc(-c3ccco3)o2)c(C)n1-c1ccc2c(c1)OCCO2	?	?	-1	21µM*	15	6%
CCCOc1ccccc1C1CC(=O)Nc2cc3c(cc21)OCCO3 (centres undefined)	0.73µM*	?	4	0.65µM*	14	10%[56.1 µM]
COc1ccc(C(=O)NCCc2csc(-c3ccc(Cl)cc3)n2)cc1	?	.	.	18µM*	.	4%
CCN1CCN(c2nc(NCCO)c3ccccc3n2)CC1	3%	-6%	?	1%	22	4%
CCOc1ccc(-c2csc3ncn(-c4ccc(OC)cc4)c(=O)c23)cc1	?	?	5	16µM*	?	-1%
O=C(NC1CCCCC1)c1ccc(CSc2nc3ccncc3n2Cc2ccccc2)cc1	?	.	.	21µM*	.	5%
Clc1ccc(-c2csc3ncnc(NCCN4CCOCC4)c23)cc1	18µM*	18µM*	10	13µM*	-7	-2%
COc1cc(OC)cc(C(=O)Nc2ccc(-c3nc4ccccc4o3)cc2)c1	16µM*	?	-18	16µM*	47	-2%
Oc1c(C(c2cccs2)N2CCN(c3cccc(Cl)c3)CC2)sc2ncnn12 (centres undefined)	?	1%	-12	23µM*	?	13%
CCn1cc(CCC(=O)NCc2ccc(C)cc2)c2ccccc21	?	.	.	?	.	8%
COCCOC(=O)C1=C(C)NC(SCC(=O)NC(C)(C)C)=C(C#N)C1c1ccco1 (centres undefined)	26µM*	?	-4	23µM*	-3	4%
CCc1nc2c(OCc3ccc(Cl)cc3)cccn2c1N(C=O)Cc1ccc(OC)cc1	21µM*	.	.	?	0	.
O=C(NCc1ccccc1)c1ccc(CSc2ccccc2)o1	-12%	-8%	-13	-17%	-91*	-3%
CCOC(=O)Cn1c(=O)n(-c2ccccc2OC)c2nc(-c3ccccc3C)nc(C(N)=O)c21	.	.	.	.	.	4%
C=CCN(CC=C)S(=O)(=O)c1ccc(F)cc1	6%	.	-7	-15%	5	-1%
SMILES	DT40 TDP1 CPT	ELG1 repair inh	Giardia killer	TDP1 cell noCPT	IL1B secr inh	TDP1 block
O=C(CCN1CCC(c2ccccc2)C1)c1cccs1 (centres undefined)	1.8µM*	0%	-10	2.6µM*	-15	4%
NC(=O)C(c1ccc(Br)cc1)c1ccc(C(=O)c2ccccc2)cc1 (centres undefined)	?	?	8	15µM*	-91*	.
COCCn1c(SCC(=O)Nc2ccc(S(N)(=O)=O)cc2)nc2ccccc21	0%	-19%	8	-23%	-7	0%
CCCN1CCC(NCc2cn(C)nc2-c2ccc(Oc3ccccc3)cc2)CC1	5.2µM*	8%	31	4.6µM*	0	1%
CCCN1CCN(C(=O)c2cnn(-c3ncc4c(n3)-c3ccccc3CCC4)c2COC)CC1	15%[9.04 µM]	.	.	-18%	.	.
COc1cc(NC(=O)c2nnn(Cc3ccc(F)cc3)c2N)cc(OC)c1	?	.	.	-25%	.	-7%
Cc1ccccc1CN1C2=NCCN2c2ccccc21	?	-3%	-9	?	-5	2%
Cc1cc(N)n(-c2ccc(S(N)(=O)=O)cc2[N+](=O)[O-])n1	2%	3%	0	2%	0	-3%
Cc1ccccc1-n1cnc2cc(NCc3cccs3)ccc21	?	1%	12	23µM*	-11	12%
CCOC(=O)c1ccc(NC(=O)Cn2c(=O)cc(C(F)(F)F)c3c(C)nn(C)c32)cc1	-12%	.	.	16%	.	8%
COc1ccc(S(=O)(=O)Nc2cccc(-c3ccc4nncn4n3)c2)cc1F	2.3µM*	-7%	12	2.3µM*	73	4%
O=C(O)CC1Cc2ccccc2C1C(=O)O (centres undefined)	12%	.	-10	5%	3	.
CCOC(=O)c1cc(-c2ccccc2)sc1NC(=O)C(C)Sc1nnc(N)s1 (centres undefined)	?	23µM*	-13	?	-11	-1%
O=C(O)c1cc(=O)c2c3nc4ccccc4oc-3cc(=O)c2[nH]1	25µM*	.	.	11µM*!	.	.
CCOC(=O)c1cc(S(=O)(=O)Nc2ccc(OC)cc2OC)cn1C	-25%	-2%	22	?	48	4%
O=C(N/N=C/C(Cl)=C/c1ccccc1)c1ccncc1	9.2µM*	7%	-12	21µM*	-92*	?
